For experiment [1], the target named is T1, Aspartate--tRNA(Asp/Asn) ligase (Mycobacterium tuberculosis (strain ATCC 25618 / H37Rv)) (UniProt P9WFW3). Also: in the data most compounds retested in dose-response had high values.
T1 sequence (whole entry): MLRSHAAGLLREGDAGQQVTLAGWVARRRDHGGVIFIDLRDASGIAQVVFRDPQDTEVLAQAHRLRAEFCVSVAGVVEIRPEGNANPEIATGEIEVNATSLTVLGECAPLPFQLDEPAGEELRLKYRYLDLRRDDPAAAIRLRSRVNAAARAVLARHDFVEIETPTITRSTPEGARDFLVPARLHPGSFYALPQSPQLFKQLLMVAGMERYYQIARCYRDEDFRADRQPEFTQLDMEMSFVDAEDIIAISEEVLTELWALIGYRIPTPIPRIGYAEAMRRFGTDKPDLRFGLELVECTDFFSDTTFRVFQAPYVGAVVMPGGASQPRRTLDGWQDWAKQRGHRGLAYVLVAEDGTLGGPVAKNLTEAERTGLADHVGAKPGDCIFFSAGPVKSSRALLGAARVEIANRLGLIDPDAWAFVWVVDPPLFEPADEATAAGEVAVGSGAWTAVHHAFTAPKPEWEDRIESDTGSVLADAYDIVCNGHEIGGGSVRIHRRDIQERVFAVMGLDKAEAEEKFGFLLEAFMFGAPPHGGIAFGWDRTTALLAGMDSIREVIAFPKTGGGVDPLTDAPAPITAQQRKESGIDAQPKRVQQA
The experiment can be described thus: Assay for Asp RNA synthetase-1 from Mycobacterium tuberculosis. Type of experiment: functional. Also on record: scale not given: direction of the effect not stated beside the values. The settings on record: 30 µM.

The target in experiment [2] is Shiga toxin 2 (Escherichia coli O157:H7) (UniProt P09385+P09386). The experiment can be described thus: E. coli 0.157:H7 Shiga Toxin SOP - stx2 screening assay. The experiment is classed as functional. Details: scale not given: direction of the effect not stated beside the values. The settings on record: 30 µM.

In the case of `CS(=O)(=O)c1ccc(OCCNCc2cccc(F)c2)cc1`, the Percent Effect in experiment [1] is -5.13%; in experiment [2], -38.6%.
On to `CC(=O)Nc1ncc(S(=O)(=O)Nc2ccc(F)cc2)s1`, for which the Percent Effect in experiment [1] was 2%; in experiment [2] it was -10.2%.
With `CCc1nc(CN2CCCN(c3ncnc4ccccc34)CC2)no1`, the Percent Effect was 13.7% in experiment [1] and -69.3% in experiment [2].
On to `CCN1C[C@H]2CCN(C(=O)NC3CCCC3)CC[C@H]2S1(=O)=O`, for which the values for the Percent Effect in experiment [1] and in experiment [2] were -0.232% and -57.6%, respectively.
For `Cc1cc(CN2CCCC(C)(CO)C2)ccc1F` (centres undefined), in that order: -3.62% and 14.3%.
For `COc1ccc(CCC(=O)NC2CCC(O)CC2)cc1OC` (centres undefined), in that order: -2.67% and 33%.
On to `CCn1cnnc1C1CCN(C(=O)COCCc2ccccc2)CC1`, for which the Percent Effect was -3.95% in experiment [1] and -20.2% in experiment [2].
For `CNS(=O)(=O)Cc1ccc(CNC(=O)Nc2cccnc2)cc1`, in that order: -0.514% and -38.8%.
As for `Cc1cnn(CC2CCCN2C(=O)c2ccc3[nH]nnc3c2)c1` (centres undefined), the Percent Effect was -3.83% in experiment [1] and -49.7% in experiment [2].
For `CCn1c(N)nc2cc(C(=O)NCc3ccccc3Cl)cnc21`, in that order: 6.55% and -1.88%.
Consider `CN(C)S(=O)(=O)N1CCN(c2nccc(C(F)(F)F)n2)CC1`, for which the Percent Effect in experiment [1] is -6.64%; in experiment [2], -2.87%.
For `O=C(c1cccnc1)N1CCn2nnc(COc3cccnc3)c2C1`, in that order: 6.79% and -23.3%.
With `O=C(Cc1ccc(F)cc1)N1CCCCC1c1ccn2ccnc2n1` (centres undefined), the Percent Effect in experiment [1] was -3.71%; in experiment [2], 6.23%.
For `CC(C)CCn1c(=O)nc2n1C(=O)N(c1ccc(F)cc1)C2`, in that order: -0.24% and -15.1%.
Take `c1coc(-c2noc(CN3CCCC(Cn4cncn4)C3)n2)c1` (centres undefined): the values for the Percent Effect in experiment [1] and in experiment [2] were -6.28% and -10.4%, respectively.
Take `COCc1cc(NCCc2ccc(F)cc2)n2nccc2n1`: the results for the Percent Effect in experiment [1] and in experiment [2] were 4.6% and 4.14%, respectively.
For `O=C1CC2(CCN(c3nncs3)C2)CN1c1ccccc1` (centres undefined), in that order: 2.1% and -24.1%.

The record behind these values is ChEMBL document CHEMBL3988442, “University of Dundee, Small-Polar-MMV Screening Library” (2021).
